Measured values published in the supplement of paper PMC10849652.
About 7,900 targets were measured; listed, in parts, are those with a hit and a random draw of the rest. About 0.6% of all pairs of compound and target were hits. A number with no mark means an inactive call.

Experiments:
Assay in all cases: log2 fold change, soluble protein after heating vs DMSO (PISA); higher = thermal stabilisation; K562 cells, 10 uM, 30 min; active = over 0.2 and 3.5 SD of the protein, either way, in both replicates (recomputed)
[1] = compound: COC1=CC=C(C=C1)CN2C=CC3=C2C=C(C=C3)C(=O)NO
How it was run: (§1)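 Soluble protein was defined as the supernatant after 21,000xg for 90 min. It came from K562 cells at 2×10^6 cells/mL given 10 μM compound for 30 min, heated in aliquots for 3 min across 48°C-58°C, pooled, and extracted in PBS with 0.5% NP-40 at 4°C, and was quantified by TMTpro 16plex LC-MS/MS with equalised channel sums. Thermal stability against control samples, from duplicates, is reported as log2 fold change.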

[2] = compound: CON(C)C(=O)N1N=C(c2cc(F)ccc2F)S[C@@]1(CCCN)c1ccccc1 [filanesib]
How it was run: as §1

[3] = compound: CO[C@H]1C[C@@H]2CC[C@@H](C)[C@@](O)(O2)C(=O)C(=O)N2CCCC[C@H]2C(=O)O[C@H]([C@H](C)C[C@@H]2CC[C@H](n3cnnn3)[C@H](OC)C2)CC(=O)[C@H](C)/C=C(\C)[C@@H](O)[C@@H](OC)C(=O)[C@H](C)C[C@H](C)/C=C/C=C/C=C/1C [zotarolimus]
How it was run: as §1

[4] = compound: COc1cc(C(=O)O)ccc1NC(=O)[C@@H]1N[C@@H](CC(C)(C)C)[C@](C#N)(c2ccc(Cl)cc2F)[C@H]1c1cccc(Cl)c1F [idasanutlin]
How it was run: as §1

[5] = compound: COc1cc(Nc2ncc3c(n2)-c2ccc(Cl)cc2C(c2c(F)cccc2OC)=NC3)ccc1C(=O)O [alisertib]
How it was run: as §1

[6] = compound: COc1cc2nc(-c3cc(F)ccc3O)nc(N[C@@H]3CNC[C@H]3C(C)(C)O)c2cc1OC
How it was run: as §1

[7] = compound: COc1cc2ncnc(Nc3ccc(F)c(Cl)c3)c2cc1OCCCN1CCOCC1 [gefitinib]
How it was run: as §1

[8] = compound: COc1cccc2cc(-c3nc([C@H]4CC[C@H](C(=O)O)CC4)n4ncnc(N)c34)[nH]c12
How it was run: as §1

[9] = compound: CS(=O)(=O)CCNCc1ccc(-c2ccc3ncnc(Nc4ccc(OCc5cccc(F)c5)c(Cl)c4)c3c2)o1 [lapatinib]
How it was run: as §1

[10] = compound: CS(=O)(=O)N1CCN(Cc2cc3nc(-c4cccc5[nH]ncc45)nc(N4CCOCC4)c3s2)CC1 [pictilisib]
How it was run: as §1

[11] = compound: CS(=O)(=O)c1ccc(-c2cnc(N)c(C(=O)Nc3ccccc3)n2)cc1
How it was run: as §1

[12] = compound: C[C@@H](Oc1cc(-c2cnn(C3CCNCC3)c2)cnc1N)c1c(Cl)ccc(F)c1Cl [crizotinib]
How it was run: as §1

[13] = compound: C[C@@H]1COCCN1C2=NC(=NC(=C2)C3(CC3)S(=O)(=O)C)C4=C5C=CNC5=CC=C4
How it was run: as §1

[14] = compound: C[C@H](C1=CC=C(C=C1)C(=O)NC2=C3C=CNC3=NC=C2)N
How it was run: as §1

[15] = compound: C[C@H](Nc1ncnc2nc[nH]c12)c1cc2cccc(Cl)c2c(=O)n1-c1ccccc1 [duvelisib]
How it was run: as §1

[16] = compound: Cc1cc(Nc2cc(CN3CCOCC3)c3nc(C)c(Cc4ccc(Cl)cc4F)n3n2)n[nH]1 [gandotinib]
How it was run: as §1

[17] = compound: Cc1cc(Nc2cc(N3CCN(C)CC3)nc(Sc3ccc(NC(=O)C4CC4)cc3)n2)n[nH]1 [tozasertib]
How it was run: as §1

[18] = compound: Cc1cc(SCc2sc(-c3ccc(C(F)(F)F)cc3)nc2C)ccc1OCC(=O)O
How it was run: as §1

[19] = compound: Cc1ccc(-n2nc(C(C)(C)C)cc2NC(=O)Nc2ccc(OCCN3CCOCC3)c3ccccc23)cc1 [doramapimod]
How it was run: as §1

[20] = compound: Cc1ccc(C(=O)N(CCCN)[C@@H](c2nc3cc(Cl)ccc3c(=O)n2Cc2ccccc2)C(C)C)cc1 [ispinesib]
How it was run: as §1

Chain of UniProt P29084 (P29084 whole entry, looked up): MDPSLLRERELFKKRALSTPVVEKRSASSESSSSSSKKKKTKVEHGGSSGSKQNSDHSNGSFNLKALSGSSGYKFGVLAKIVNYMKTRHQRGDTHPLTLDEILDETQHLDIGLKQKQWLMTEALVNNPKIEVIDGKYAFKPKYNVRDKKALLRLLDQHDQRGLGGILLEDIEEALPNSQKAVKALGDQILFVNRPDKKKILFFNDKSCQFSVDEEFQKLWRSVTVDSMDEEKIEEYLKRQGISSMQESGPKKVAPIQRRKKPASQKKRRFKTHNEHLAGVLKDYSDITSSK
Chain of UniProt Q92522 (Q92522 whole entry, looked up): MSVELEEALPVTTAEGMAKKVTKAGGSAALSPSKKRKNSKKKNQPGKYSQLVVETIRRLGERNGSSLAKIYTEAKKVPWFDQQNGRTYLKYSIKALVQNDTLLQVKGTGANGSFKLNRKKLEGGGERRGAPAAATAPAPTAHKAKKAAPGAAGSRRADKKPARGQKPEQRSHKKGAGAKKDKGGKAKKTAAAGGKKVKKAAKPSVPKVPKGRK
Chain of UniProt Q9BUJ2 (Q9BUJ2 whole entry, looked up): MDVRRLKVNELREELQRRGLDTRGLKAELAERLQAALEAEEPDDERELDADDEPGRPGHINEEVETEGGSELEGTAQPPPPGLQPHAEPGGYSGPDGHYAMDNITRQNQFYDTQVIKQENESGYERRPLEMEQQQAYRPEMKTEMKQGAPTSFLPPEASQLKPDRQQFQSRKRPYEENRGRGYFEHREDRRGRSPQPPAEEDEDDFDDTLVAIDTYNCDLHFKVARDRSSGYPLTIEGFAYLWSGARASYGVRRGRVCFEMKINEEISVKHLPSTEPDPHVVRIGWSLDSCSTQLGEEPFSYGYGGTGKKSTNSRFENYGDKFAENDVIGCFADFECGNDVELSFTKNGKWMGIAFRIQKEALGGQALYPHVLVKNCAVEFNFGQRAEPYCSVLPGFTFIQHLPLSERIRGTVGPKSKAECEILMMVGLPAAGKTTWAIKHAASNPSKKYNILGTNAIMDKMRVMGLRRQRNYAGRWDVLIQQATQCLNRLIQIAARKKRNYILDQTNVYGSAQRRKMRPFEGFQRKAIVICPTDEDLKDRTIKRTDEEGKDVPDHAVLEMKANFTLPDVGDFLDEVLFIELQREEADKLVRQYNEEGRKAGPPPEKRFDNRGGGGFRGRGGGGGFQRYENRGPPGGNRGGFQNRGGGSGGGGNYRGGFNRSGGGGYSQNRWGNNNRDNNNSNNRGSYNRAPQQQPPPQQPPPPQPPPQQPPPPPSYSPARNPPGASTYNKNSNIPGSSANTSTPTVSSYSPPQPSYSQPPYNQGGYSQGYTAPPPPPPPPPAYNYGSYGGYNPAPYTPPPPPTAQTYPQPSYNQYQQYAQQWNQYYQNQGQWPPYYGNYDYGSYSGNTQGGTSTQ
Chain of UniProt Q9Y3D6 (Q9Y3D6 whole entry, looked up): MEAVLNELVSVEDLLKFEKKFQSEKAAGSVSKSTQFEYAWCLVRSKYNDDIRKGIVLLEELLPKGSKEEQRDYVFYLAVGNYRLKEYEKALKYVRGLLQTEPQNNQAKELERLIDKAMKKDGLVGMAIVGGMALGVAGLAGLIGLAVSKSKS
Chain of UniProt Q9BTY2 (Q9BTY2 whole entry, looked up): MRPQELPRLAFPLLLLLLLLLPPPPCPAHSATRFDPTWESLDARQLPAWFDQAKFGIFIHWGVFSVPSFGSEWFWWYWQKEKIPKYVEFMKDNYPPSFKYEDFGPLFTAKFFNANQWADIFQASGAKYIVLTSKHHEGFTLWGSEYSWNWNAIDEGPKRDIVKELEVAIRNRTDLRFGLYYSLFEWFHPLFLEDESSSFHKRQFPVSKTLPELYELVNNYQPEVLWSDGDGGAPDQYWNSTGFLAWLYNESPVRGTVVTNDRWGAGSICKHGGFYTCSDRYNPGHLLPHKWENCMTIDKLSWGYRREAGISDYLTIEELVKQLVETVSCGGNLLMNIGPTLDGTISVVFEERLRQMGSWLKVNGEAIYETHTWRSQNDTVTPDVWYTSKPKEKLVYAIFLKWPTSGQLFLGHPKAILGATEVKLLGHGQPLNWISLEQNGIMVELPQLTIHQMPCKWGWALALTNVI
Chain of UniProt Q9NRD1 (Q9NRD1 whole entry, looked up): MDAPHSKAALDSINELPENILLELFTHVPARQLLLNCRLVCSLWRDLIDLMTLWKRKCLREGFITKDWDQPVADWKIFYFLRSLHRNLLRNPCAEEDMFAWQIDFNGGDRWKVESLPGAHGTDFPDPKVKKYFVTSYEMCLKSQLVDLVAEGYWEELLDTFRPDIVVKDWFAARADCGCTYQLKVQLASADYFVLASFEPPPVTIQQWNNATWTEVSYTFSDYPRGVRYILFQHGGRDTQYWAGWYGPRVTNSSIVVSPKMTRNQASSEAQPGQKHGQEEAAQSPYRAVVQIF
Chain of UniProt Q9UKN8 (Q9UKN8 whole entry, looked up): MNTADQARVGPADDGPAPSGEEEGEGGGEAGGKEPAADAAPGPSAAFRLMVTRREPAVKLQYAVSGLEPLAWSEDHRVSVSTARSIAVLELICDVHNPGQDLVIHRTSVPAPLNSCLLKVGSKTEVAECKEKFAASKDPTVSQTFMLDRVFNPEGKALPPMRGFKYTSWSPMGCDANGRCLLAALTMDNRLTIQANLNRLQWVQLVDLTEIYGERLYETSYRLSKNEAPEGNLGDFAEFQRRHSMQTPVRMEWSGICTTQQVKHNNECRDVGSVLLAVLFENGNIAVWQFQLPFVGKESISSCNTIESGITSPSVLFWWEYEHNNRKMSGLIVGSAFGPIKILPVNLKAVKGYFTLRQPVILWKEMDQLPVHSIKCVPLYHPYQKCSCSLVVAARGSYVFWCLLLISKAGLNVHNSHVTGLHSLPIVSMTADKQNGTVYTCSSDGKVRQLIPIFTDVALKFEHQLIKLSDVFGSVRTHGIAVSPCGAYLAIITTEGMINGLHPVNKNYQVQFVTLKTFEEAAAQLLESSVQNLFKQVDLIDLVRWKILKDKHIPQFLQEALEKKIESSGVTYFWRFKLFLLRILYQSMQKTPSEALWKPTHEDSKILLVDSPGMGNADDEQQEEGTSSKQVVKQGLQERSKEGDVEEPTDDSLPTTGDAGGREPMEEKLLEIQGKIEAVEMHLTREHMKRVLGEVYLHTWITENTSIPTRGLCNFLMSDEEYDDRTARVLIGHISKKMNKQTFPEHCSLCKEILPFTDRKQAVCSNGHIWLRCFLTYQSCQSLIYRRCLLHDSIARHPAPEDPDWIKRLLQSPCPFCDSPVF
Chain of UniProt Q9BXW9 (Q9BXW9 whole entry, looked up): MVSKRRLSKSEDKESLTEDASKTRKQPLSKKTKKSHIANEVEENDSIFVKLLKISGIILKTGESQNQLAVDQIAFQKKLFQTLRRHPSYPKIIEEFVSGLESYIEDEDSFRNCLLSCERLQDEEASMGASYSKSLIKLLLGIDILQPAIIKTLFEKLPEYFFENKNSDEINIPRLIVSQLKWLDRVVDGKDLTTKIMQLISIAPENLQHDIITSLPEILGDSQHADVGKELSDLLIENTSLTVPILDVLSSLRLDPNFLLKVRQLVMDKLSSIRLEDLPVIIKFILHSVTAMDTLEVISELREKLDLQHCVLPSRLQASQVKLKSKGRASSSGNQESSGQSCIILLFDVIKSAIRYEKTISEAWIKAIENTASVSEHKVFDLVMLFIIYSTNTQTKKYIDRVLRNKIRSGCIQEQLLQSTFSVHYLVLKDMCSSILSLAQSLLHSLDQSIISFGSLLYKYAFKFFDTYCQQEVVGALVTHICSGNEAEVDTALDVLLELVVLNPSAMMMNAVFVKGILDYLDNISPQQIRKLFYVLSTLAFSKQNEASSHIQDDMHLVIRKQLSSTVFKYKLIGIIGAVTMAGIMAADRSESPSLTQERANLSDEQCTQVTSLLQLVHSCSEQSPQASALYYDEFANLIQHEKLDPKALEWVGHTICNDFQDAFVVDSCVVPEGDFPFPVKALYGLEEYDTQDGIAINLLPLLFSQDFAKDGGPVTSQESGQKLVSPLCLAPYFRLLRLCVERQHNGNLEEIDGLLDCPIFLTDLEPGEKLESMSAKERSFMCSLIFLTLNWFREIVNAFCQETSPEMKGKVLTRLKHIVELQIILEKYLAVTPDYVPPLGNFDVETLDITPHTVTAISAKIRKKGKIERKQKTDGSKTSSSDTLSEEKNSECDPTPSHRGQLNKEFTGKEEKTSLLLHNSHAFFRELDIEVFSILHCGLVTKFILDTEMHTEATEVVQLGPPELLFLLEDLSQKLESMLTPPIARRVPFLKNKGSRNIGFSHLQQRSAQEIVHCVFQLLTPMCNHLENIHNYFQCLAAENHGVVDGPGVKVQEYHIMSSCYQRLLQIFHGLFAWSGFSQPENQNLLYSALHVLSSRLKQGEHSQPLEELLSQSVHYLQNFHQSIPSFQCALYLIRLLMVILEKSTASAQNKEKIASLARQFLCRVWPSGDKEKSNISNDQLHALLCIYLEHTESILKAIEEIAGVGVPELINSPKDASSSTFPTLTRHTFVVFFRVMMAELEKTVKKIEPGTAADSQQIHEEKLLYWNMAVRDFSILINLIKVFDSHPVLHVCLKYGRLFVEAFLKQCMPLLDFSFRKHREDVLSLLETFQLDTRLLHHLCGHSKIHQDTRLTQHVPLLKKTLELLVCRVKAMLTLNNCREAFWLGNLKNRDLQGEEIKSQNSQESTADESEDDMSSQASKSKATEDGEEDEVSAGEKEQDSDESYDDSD
Chain of UniProt O14929 (O14929 whole entry, looked up): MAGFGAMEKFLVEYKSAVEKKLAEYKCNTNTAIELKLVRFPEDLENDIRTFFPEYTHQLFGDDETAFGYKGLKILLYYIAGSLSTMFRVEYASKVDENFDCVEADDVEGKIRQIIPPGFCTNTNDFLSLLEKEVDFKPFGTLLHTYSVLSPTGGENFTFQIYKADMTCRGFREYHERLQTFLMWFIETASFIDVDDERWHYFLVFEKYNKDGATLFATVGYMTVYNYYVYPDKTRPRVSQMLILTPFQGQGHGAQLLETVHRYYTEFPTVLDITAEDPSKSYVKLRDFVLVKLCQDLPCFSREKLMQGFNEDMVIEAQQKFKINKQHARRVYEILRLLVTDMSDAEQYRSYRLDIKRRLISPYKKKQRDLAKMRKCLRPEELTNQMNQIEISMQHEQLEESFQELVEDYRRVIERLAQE

Row | Target | log2 fold change [1] | log2 fold change [2] | log2 fold change [3] | log2 fold change [4] | log2 fold change [5] | log2 fold change [6] | log2 fold change [7] | log2 fold change [8] | log2 fold change [9] | log2 fold change [10] | log2 fold change [11] | log2 fold change [12] | log2 fold change [13] | log2 fold change [14] | log2 fold change [15] | log2 fold change [16] | log2 fold change [17] | log2 fold change [18] | log2 fold change [19] | log2 fold change [20]
1 | HDAC2 (UniProt Q92769) | -0.144 | 0.029 | 0.008 | 0.008 | -0.041 | 0 | 0.007 | 0.017 | 0.063 | 0.024 | -0.01 | 0.08 | -0.02 | -0.046 | 0.022 | 0.003 | -0.002 | -0.029 | 0.011 | 0.072
2 | HNRNPUL1 (UniProt Q9BUJ2) | 0.033 | 0.047 | -0.043 | 0.03 | 0.01 | 0.023 | -0.02 | 0.009 | 0.031 | 0.014 | 0.007 | -0.023 | -0.016 | 0.147 | -0.036 | 0.049 | 0.039 | 0.085 | -0.025 | -0.019
3 | FUCA2 (UniProt Q9BTY2) | -0.094 | 0.002 | -0.019 | 0.177 | -0.044 | 0.011 | -0.013 | 0.045 | 0.025 | 0.011 | 0.021 | -0.002 | 0.017 | -0.05 | 0.007 | 0.041 | -0.008 | 0.014 | 0.058 | -0.001
4 | FNTB (UniProt P49356) | 0.088 | 0.26 | 0.159 | -0.024 | -0.074 | -0.057 | 0.02 | 0.024 | 0.18 | -0.165 | 0.104 | 0.054 | -0.035 | -0.137 | 0.085 | 0.169 | -0.012 | -0.043 | -0.012 | 0.109
5 | HAT1 (UniProt O14929) | 0.14 | -0.049 | 0.075 | 0.055 | 0.019 | 0.066 | 0.008 | -0.014 | -0.002 | -0.076 | -0.011 | 0.013 | 0.007 | -0.225 | -0.031 | 0.019 | 0.024 | 0.033 | -0.04 | 0.135
6 | HMGN2 (UniProt P05204) | 0.01 | -0.043 | -0.048 | 0.041 | -0.028 | 0.073 | 0.046 | 0.09 | -0.051 | -0.264 | -0.093 | 0.051 | -0.201 | -0.019 | -0.062 | -0.212 | -0.031 | -0.058 | -0.1 | -0.048
7 | FBXO6 (UniProt Q9NRD1) | -0.016 | 0.008 | 0.044 | -0.17 | -0.043 | 0.022 | 0.059 | 0.038 | 0.026 | -0.091 | 0.035 | 0.475 (active) | 0.052 | -0.082 | 0.04 | 0.088 | 0.036 | 0.036 | -0.049 | 0.39 (active)
8 | GTF2E2 (UniProt P29084) | -0.014 | 0.034 | 0.027 | -0.03 | -0.027 | 0 | 0.009 | -0.056 | 0.022 | 0.031 | 0.037 | 0.012 | -0.029 | -0.002 | 0.051 | -0.03 | 0.02 | 0.071 | -0.025 | -0.01
9 | FANCD2 isoform 1 (UniProt Q9BXW9) | 0.054 | -0.078 | -0.007 | -0.062 | -0.037 | 0.053 | -0.033 | 0.031 | -0.025 | 0.123 | -0.056 | -0.052 | 0.127 | -0.014 | -0.014 | -0.135 | 0.003 | 0.034 | 0.004 | -0.096
10 | H1FX (UniProt Q92522) | -0.116 | 0.112 | 0.049 | 0.161 | -0.147 | 0.033 | -0.044 | -0.24 | 0.133 | -0.134 | -0.175 | 0.091 | -0.524 | 0.432 | -0.143 | 0.13 | 0.029 | 0.021 | 0.188 | -0.016
11 | GTF3C4 (UniProt Q9UKN8) | -0.038 | 0.034 | 0.019 | -0.003 | -0.032 | 0.007 | 0.058 | -0.011 | 0.029 | 0.028 | -0.011 | 0.078 | 0.04 | -0.015 | 0.035 | -0.05 | 0.059 | -0.063 | -0.019 | 0.06
12 | FIS1 (UniProt Q9Y3D6) | -0.016 | -0.008 | 0.153 | -0.047 | -0.034 | 0.061 | -0.025 | 0.069 | 0.008 | 0.071 | -0.017 | 0.045 | 0.037 | -0.286 (active) | -0.143 | 0.032 | 0.079 | 0.071 | 0.02 | -0.007
